Only some compounds are listed: those with a hit (about 4% of all), similar ones and a draw of the others.
Mtb betalactam: beta-lactam sensitization of Mtb H37Rv, H37Rv. 0.27% of 330,000 active. inhibition, % at 25 µM. M. tuberculosis H37Rv growth with meropenem, percent inhibition; call rule not given here;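 also: growth measured after seven days incubation then overnight dye step; 0% = bacteria only wells and 100% = bacteria with antibiotic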
FBA Mtb inh: Mtb FBA enzyme inhibitors, primary screen, biochemical, fluorescence, strain H37Rv; Fructose-bisphosphate aldolase (Mycobacterium tuberculosis (strain ATCC 25618 / H37Rv)), …; purified M. tuberculosis FBA, fluorescence read-out; inhibition, % at 1 µM; 2.3% of 360,000 active; AID 588726, 2011;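 also: 0% = vehicle and 100% = reference inhibitor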
Target sequence (P9WQA3 whole entry, looked up): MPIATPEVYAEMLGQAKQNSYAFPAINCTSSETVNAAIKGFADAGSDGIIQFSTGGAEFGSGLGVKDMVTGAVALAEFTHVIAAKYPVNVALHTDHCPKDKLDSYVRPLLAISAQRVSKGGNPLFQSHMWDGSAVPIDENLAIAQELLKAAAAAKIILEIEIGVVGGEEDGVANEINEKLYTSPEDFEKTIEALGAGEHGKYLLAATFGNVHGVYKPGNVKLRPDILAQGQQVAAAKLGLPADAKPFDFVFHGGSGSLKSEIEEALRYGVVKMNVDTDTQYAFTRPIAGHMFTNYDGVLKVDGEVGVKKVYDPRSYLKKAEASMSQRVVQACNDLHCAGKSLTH
MazEF act: activators of E. coli MazEF toxin-antitoxin RNase, primary screen, biochemical, fluorescence, uHTS; Endoribonuclease toxin MazF (Escherichia coli (strain K12)), P0AE70; FAM/BHQ RNA-DNA oligo cleavage fluorescence, 5 h; activation, % at 20 µM; 0.32% of 350,000 active; AID 504720, 2011; in the data active = activation above about 50%
Target sequence (P0AE70 whole entry, looked up): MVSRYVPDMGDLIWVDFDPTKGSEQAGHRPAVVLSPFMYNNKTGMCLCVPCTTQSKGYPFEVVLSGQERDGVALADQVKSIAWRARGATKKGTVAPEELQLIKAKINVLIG
CCHFV vOTU inh: CCHFV vOTU protease inhibitors, primary screen, biochemical, Pep-AMC substrate, fluorescence; Crimean-Congo hemorrhagic fever virus L polyprotein viral ovarian tumor (vOTU) protease …; inhibition, % at 11.5 µM; 0.55% of 370,000 active; in the data active = inhibition above about 30%; also: 0% = vehicle wells with enzyme and 100% = no enzyme wells
GDH-TPI counter-1: GDH-TPI coupling enzyme inhibitors, primary screen, artefact control for M. tuberculosis FBA inhibitor project, biochemical, absorbance, full deck | 1.2% of 360,000 active | GDH-TPI coupled enzyme counterscreen, NADH absorbance | inhibition, % at 4.8 µM; in the data active = inhibition above about 30%;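 also: 0% = DMSO wells and 100% = wells lacking the enzyme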
Mtb FBA inh conf: M. tuberculosis aldolase blockers, biochemical, fluorescence, strain H37Rv, confirmation; shares compounds with FBA Mtb inh; purified M. tuberculosis FBA, fluorescence read-out; inhibition, % at 1 µM; 78% of 5,600 active;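 also: 0% = vehicle wells and 100% = reference inhibitor wells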
GDH-TPI counter-2: GDH-TPI coupling enzyme inhibitors, artefact control for M. tuberculosis FBA inhibitor project, biochemical, fluorescence, high throughput; inhibition, % at 1 µM; 81% of 5,600 active; shares compounds with FBA Mtb inh; GDH-TPI coupled enzyme counterscreen; in the data active = inhibition above about 10%
An asterisk follows results filed as active; ? = inconclusive; . = no result given; + = active, no number. Rule as the data show it, unless noted: active = inhibition above about 27%; inactive = the rest.

SMILES	Mtb betalactam	FBA Mtb inh	MazEF act	CCHFV vOTU inh	GDH-TPI counter-1	Mtb FBA inh conf	GDH-TPI counter-2
COc1ccc2c(O)c(-c3c(C)cc(C)cc3C)c(=O)[nH]c2c1	49.7	46.4*	-12.2	-12.6	17.1	-6.1	-6.7
CN1c2ccccc2C(C)(C)C12C=Cc1cc(O)ccc1O2 (stereo not given)	1.6	0.2	17.7	7.6	14.3	.	.
CCc1ccc(Nc2n[n+](-c3ccccc3)c(-c3ccc(N(CC)CC)cc3)s2)cc1	99.6	51.4*	-70.0	16.3	7.6	36.3*	34.8*
Cc1ccccc1N=Cc1cccc(O)c1O	34.4	-5.4	4.8	.	3.7	.	.
c1ccc2c(c1)oc1c(-c3cccc4nccn34)cccc12	.	90.5*	.	-49.4	18.6	49.7*	44.2*
CCCCN1CN2CCc3ccccc3C2CS1(=O)=O (stereo not given)	.	.	.	0.8	.	.	.
Cc1c(C)c2ccc(OCC(=O)NCCCN3CCCC3=O)cc2oc1=O	?	86.6*	5.4	-22.6	19.7	55.7*	45.7*
CCOc1ccc(C(C(=O)NCC2CCCO2)N(C(=O)c2snc(C(N)=O)c2N)c2cccc(F)c2)cc1 (stereo not given)	-1.8	34.2*	7.1	-30.3	8.8	91.0*	72.0*
COCCOC(=O)C1=C(C)NC2=C(C(=O)CC(C)(C)C2)C1c1cccnc1 (stereo not given)	-17.8	38.7*	6.6	-75.9	0.9	+	+
COC(=O)c1ccc(S(=O)(=O)N2CCC(NC(=O)CCc3ccccc3)CC2)cc1	.	.	.	1.0	.	.	.
O=C(O)c1ccc(N/N=C/c2ccc(-c3ccccc3)cc2)cc1	.	6.7	-16.4	8.8	26.2	.	.
COc1ccc(OC)c(-c2nnc(-c3ccc(C)o3)o2)c1	-4.3	103.3*	11.5	-58.0	23.7	101.1*	83.6*
O=C(CSc1nnnn1-c1ccc(F)cc1)Nc1ccccc1F	1.1	-1.8	4.7	-9.2	-3.5	.	.
O=C(O)c1cc(-c2ccc3ccccc3n2)nc2ccccc12	0.5	-1.0	0.9	4.9	15.1	.	.
CC(C)N(C(=O)Cn1cc(S(=O)(=O)CC(=O)NC2CCCCC2)c2ccccc21)C(C)C	3.0	0.0	2.1	-3.6	-7.7	.	.
Cc1c(C)c2c(OCC(=O)N3CCC(C(=O)NCC(C)C)CC3)cc3c(c2oc1=O)CCC(C)(C)O3	-4.1	51.2*	5.4	.	7.8	-3.9	-0.2
CCOC(=O)c1[nH]c2ccc(OC)cc2c1NC(=O)CCN1CCCC(C)C1 (stereo not given)	-0.3	34.6*	9.3	-15.3	0.8	+	+
Cc1ccc(CNC(=O)c2cccc(-n3cnnn3)c2)cc1	-5.4	-6.9	4.1	-7.6	-5.6	.	.
COc1cc(/C=N/N=C2/SCC(=O)N2c2ccc(O)cc2)ccc1O	2.3	-2.2	9.8	13.6	16.4	.	.
O=C1Nc2ccc(S(=O)(=O)NCc3ccco3)c3cccc1c23	10.3	26.4	4.8	-20.4	6.9	.	.
CN(C)N1C(N)=C(C#N)C(c2ccccc2)C2=C1CC(C)(C)CC2=O (stereo not given)	-4.4	1.2	6.9	12.0	20.0	.	.
CCOC(=O)Cn1c2ccccc2n2nc(CCC(=O)O)c(=O)nc12	0.7	57.6*	4.5	-21.3	1.9	-2.2	-2.9
CN1CCN(CCCNC(=O)c2cn(C3CCCCC3)c(=O)c3c2c2ccccc2n3C)CC1	-1.8	30.7*	-7.2	-11.6	11.2	36.9*	40.9*
CCOC(=O)CC(=O)CSc1nc2c(cc1C#N)CCC2	1.9	31.3*	-14.0	-7.0	1.4	80.1*	64.9*
COCCNC(=O)CSc1nnc(NC(=O)C2CC(=O)N(c3ccccc3OC)C2)s1 (stereo not given)	-13.0	-1.6	0.5	-7.8	-2.0	.	.
SMILES	Mtb betalactam	FBA Mtb inh	MazEF act	CCHFV vOTU inh	GDH-TPI counter-1	Mtb FBA inh conf	GDH-TPI counter-2
S=c1[nH]cc(-c2ccccc2)[nH]1	78.4	53.1*	0.1	-8.3	-3.6	60.0*	59.8*
CCCOC(=O)c1cc(-c2ccc(C=O)o2)ccc1Cl	31.2	97.3*	-6.0	9.6	27.6	7.0	-4.5
CC(C)n1c(=O)c2ccccc2n1Cc1cn(-c2ccc(Cl)cc2)nn1	.	55.8*	.	-4.5	.	35.3*	29.9*
FC(F)(F)c1ccccc1NC(=S)OC1CCC12CCC(c1ccccc1)CC2 (stereo not given)	.	.	.	4.2	.	.	.
CN(C)CCNC(=O)c1ccc(-c2cnn(C)c2)c2ccoc12	.	85.1*	.	-14.5	3.6	104.4*	94.0*
COc1ccccc1NC(=O)OC1CC2CC1[C@H]1CCCCN1[C@H]2C (stereo not given in full)	.	.	.	-2.9	.	.	.
O=C(NN=Cc1cccc(OCc2ccccc2)c1)c1cc(-c2ccc(Cl)cc2)n[nH]1	.	.	.	3.9	.	.	.
Cc1cccc(C(=O)Nc2c(-c3ccccc3)nc3ncccn23)c1	.	.	.	-20.6	.	.	.
CN(C)CCNC(=O)c1cc2c(s1)-c1ccc(Cl)cc1SC2	44.8	34.3*	15.8	-98.2	6.3	105.7*	89.7*
COc1ccc(OC)c(/C=N/NC(=O)CCc2c(C)n[nH]c2C)c1	-6.5	77.8*	1.5	-94.3	5.4	94.9*	88.8*
Cc1ccn2c(NCc3ccccc3)c(-c3cccc(SC4CCCCC4)c3)nc2c1	2.4	28.3*	-1.7	-4.6	13.2	38.6*	30.0*
COCCn1nc2cc(C(=O)NCc3cc(C(F)(F)F)cc(C(F)(F)F)c3)ccc2c1OC	5.7	47.1*	3.2	-26.9	6.3	56.9*	41.5*
CCOC(=O)c1c(NC(=O)C2C3C=CC(C3)C2C(=O)O)sc2c1CCC(CC)C2 (stereo not given)	-6.4	33.8*	-6.6	12.7	13.5	-0.9	1.7
CN1C(=O)c2ccc(NC(=O)c3cccc(N4C(=O)CCC4=O)c3)cc2C1=O	7.9	28.4*	2.6	-66.1	7.7	81.5*	92.5*
COc1ccc(C=C(C#N)C(=O)c2ccccc2)cc1	.	.	.	6.4	.	.	.
N#Cc1cccc(C#N)c1NCC1CCCO1 (stereo not given)	3.6	96.7*	3.2	-88.5	12.7	184.5*	121.7*
CCOC(=O)c1ccc2nc(C)c3c(c2c1)OC(C)C3 (stereo not given)	92.3	37.7*	-1.4	-31.3	-0.6	175.3*	130.3*
O=C(CCCn1c(=O)oc2ccccc21)Nc1ccccc1	.	0.5	-17.2	7.3	2.4	.	.
CCOc1c2ccc(C(=O)NCCc3ccc(C)cc3)cc2nn1CC	5.1	50.6*	2.8	-52.2	1.3	121.4*	104.6*

High-throughput results (PubChem)
